# ABHD5 PLIN5 PPI: blocks binding of human ABHD5 to perilipin-5. Q00G26+Q8WTS1. Split G. princeps luciferase complementation, luminescence, 4 h. inhibition, % at 4 µM. hit rate 0.78% among 360,000. AID 602281;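 active = inhibition above the mean inhibition across every tested compound plus 3 SD, cut at about 22% in these data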
# Target sequence (Q00G26 whole entry, looked up): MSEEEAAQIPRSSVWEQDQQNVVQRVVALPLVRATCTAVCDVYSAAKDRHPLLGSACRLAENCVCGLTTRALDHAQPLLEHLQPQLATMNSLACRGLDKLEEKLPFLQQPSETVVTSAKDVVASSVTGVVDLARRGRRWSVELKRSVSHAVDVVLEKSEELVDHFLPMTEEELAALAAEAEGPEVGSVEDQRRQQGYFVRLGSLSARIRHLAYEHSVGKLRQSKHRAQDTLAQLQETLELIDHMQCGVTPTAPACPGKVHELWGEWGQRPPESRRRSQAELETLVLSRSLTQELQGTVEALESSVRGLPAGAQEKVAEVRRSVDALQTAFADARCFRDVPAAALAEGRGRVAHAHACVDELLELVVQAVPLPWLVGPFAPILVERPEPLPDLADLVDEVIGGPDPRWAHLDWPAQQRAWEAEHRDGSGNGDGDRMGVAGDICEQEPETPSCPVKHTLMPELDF
# Target sequence (Q8WTS1 whole entry, looked up): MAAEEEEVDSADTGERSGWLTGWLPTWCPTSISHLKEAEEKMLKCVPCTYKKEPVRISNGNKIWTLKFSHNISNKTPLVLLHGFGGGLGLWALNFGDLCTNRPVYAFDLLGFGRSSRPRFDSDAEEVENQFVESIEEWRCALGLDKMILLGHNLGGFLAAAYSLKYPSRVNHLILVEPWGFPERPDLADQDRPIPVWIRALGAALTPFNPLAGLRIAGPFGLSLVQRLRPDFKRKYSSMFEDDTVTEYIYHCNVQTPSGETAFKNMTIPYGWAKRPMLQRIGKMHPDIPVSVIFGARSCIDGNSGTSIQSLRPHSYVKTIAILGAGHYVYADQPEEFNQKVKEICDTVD
# m5-HT2A agonist: agonists of mouse serotonin 5-HT2A receptor (HTR2A); AID 624169; activation, % at 7.6 µM; CHO-K1 mHTR2A beta-arrestin complementation, luminescence; percent of 30 µM serotonin response; hit rate 0.66% among 360,000; P35363;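 active = activation above a run cutoff, the mean activation of all tested compounds plus 3 SD, cut at about 14% in these data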
# TLR9-MyD88 block: TLR9-MyD88 interaction inhibition; Q9NR96+Q99836; inhibition, % at 4.98 µM; CHO BLA complementation TLR9-MyD88, CCF4 FRET ratio; hit rate 0.21% among 340,000;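 active = inhibition above the mean over all tested compounds plus 3 SD, cut at about 21% in these data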
# TLR4 MyD88 comp: inhibitors of human TLR4-MyD88 binding; O00206+Q99836; HeLa CL3-4 TLR4/MyD88 BLA complementation, FRET ratio; hit rate 0.18% among 200,000; inhibition, % at 8.4 µM; in the data active = inhibition above about 25%
# NOD2 RIPK2 PPI: NOD2-RIPK2 protein interaction inhibition. O43353. CHO BLA complementation NOD2-RIPK2, CCF4 ratio. inhibition, % at 4.98 µM. hit rate 0.38% among 360,000; in the data active = inhibition above about 21%
# CRFBP-R2 block: antagonists of CRF-binding protein/CRF-R2 receptor complex. HEK293 CRF-R2/CRF-BP, CRF-induced calcium fluorescence. inhibition, % at 11.8 µM. hit rate 0.59% among 350,000. AID 588475;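 active = inhibition of the ligand-induced calcium signal above about 50% at the single tested concentration, limit read from the data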
# ABHD5-PLIN5 conf: ABHD5-PLIN5 interaction inhibition, confirmed | AID 651612 | inhibition, % at 4 µM | hit rate 67% among 2,200 | biochemical ABHD5-PLIN5 interaction, luminescence | shares compounds with ABHD5 PLIN5 PPI; in the data active = inhibition above about 23%
# HNF4 counter: HNF4 split-luciferase signal hit, counter-screen. shares compounds with ABHD5 PLIN5 PPI. HNF4 dimerization, luminescence, biochemical. inhibition, % at 4 µM. hit rate 77% among 2,200;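 active = mean inhibition across replicate wells exceeding the computed hit threshold, cut at about 13% in these data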;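 note: light from luciferase halves that rejoin when HNF4 fusion proteins dimerize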
# Numbers stand for hits; 0 = inactive; - = not tested or not shown; ! = not confirmed by another sample. Hits are enriched below; roughly 2.4% of the tested compounds scored in any of these assays.
SMILES,ABHD5 PLIN5 PPI,m5-HT2A agonist,TLR9-MyD88 block,TLR4 MyD88 comp,NOD2 RIPK2 PPI,CRFBP-R2 block,ABHD5-PLIN5 conf,HNF4 counter
CCOC(=O)C1(C)CCN1C(=O)c1cccs1 (stereo not given),0,0,-,-,0,-,-,-
COc1cc(-c2cnc3c(NC=O)cc(-c4ccsc4)cn23)cc(OC)c1OC,0,0,-,-,0,-,-,-
C[C@H](CO)N1C[C@H](C)[C@@H](CN(C)Cc2ccc(Oc3ccccc3)cc2)Oc2c(NC(=O)C3CC3)cccc2C1=O,28,0,0,-,0,0,0,0
O=S1(=O)CC(N2CCC(Cc3ccccc3)CC2)CN1C1CCCCC1 (stereo not given),0,0,-,-,0,-,-,-
Cc1ccc(C(=O)/C=C/c2cc(Br)cc(Br)c2O)o1,30,0,0,-,0,0,59,25
O=C1Nc2ccc(Br)cc2/C1=C/C1CC=CCC1 (stereo not given),25,0,0,0,0,0,53,38
CCOc1cc(/C=C\[N+](=O)[O-])ccc1OCC(=O)N1CCOCC1,29,0,0,0,0,0,70,70
O=C(C[C@H]1C[C@H](C(=O)N2CCOCC2)[C@@]2(CCC3CCCC3)c3[nH]c4cc(-c5ccco5)ccc4c3CCN2C1=O)NCc1cccc(C(F)(F)F)c1,23,0,0,-,0,0,0,0
COC(=O)C1=CN(c2ccc(C)cc2)C(N)=C(C#N)C1c1ccc(OC)cc1 (stereo not given),0,0,-,-,0,-,-,-
Cc1cccn2c(=O)c3cc(C(=O)NCc4ccco4)c(=N)n(C(C)C)c3nc12,27,0,0,0,0,0,0,18
CCCCNC(=O)C1(C)CCN1Cc1cccc2c(OC)cc(C(=O)OCC)cc12 (stereo not given),0,0,-,-,0,-,-,-
COc1c(Cl)cnn(-c2ccccc2)c1=O,0,0,0,0,0,0,-,-
Cc1cccc(N2C(=O)C(Oc3ccc(Cl)cc3Cl)C2C(=O)O)c1C (stereo not given),0,0,0,0,0,0,-,-
CCOC(=O)C1=C(C)NC(C)=C(C(=O)OCC)C1C(=O)OCC(=O)N(C)C1CCS(=O)(=O)C1 (stereo not given),96,0,0,0,0,0,0,0
CC(C)c1ccc(N2C=Nc3ccc(C(C)C)cc3C2)cc1,36,0,0,-,0,0,24,0
CC(C)[C@H](NC(=O)c1ccc(Cl)cc1)C(=O)Nc1cccc(S(=O)(=O)N2CCOCC2)c1,0,0,0,-,0,0,-,-
O=C(NC1CCCCC1)C(c1ccccc1F)n1c(=O)c(-c2ccco2)nc2ccccc21 (stereo not given),72,0,-,-,0,-,85,31
CC1CCN(S(=O)(=O)c2ccc(NC(=O)Cc3cccs3)cc2)CC1,33,0,0,0,0,0,44,0
O=C(C[n+]1cccc(CNC(=O)c2ccc(OC(F)F)cc2)c1)Nc1ccc(SC(F)F)cc1,29,0,0,0,0,0,0,0
CNc1cccc(-c2ccc(C(C)=O)s2)n1,0,0,-,-,0,-,-,-
C=C(C)[C@@H]1C2=CC(C(=O)OC)=C(C[C@H](C(=C)C)[C@H]3O[C@H]3C3=C[C@H]1OC3=O)O2,63,0,-,-,0,-,87,78
O=C(/C(=C/c1ccc(Cl)cc1)c1nc2ccccc2[nH]1)c1cccs1,58,0,0,0,0,0,101,94
O=C(/C=C/c1ccccn1)c1cc(Cl)cc(Cl)c1O,23,0,0,-,0,0,45,31
CCCCCNC(=O)C(c1ccccc1F)n1c(=O)c(-c2ccco2)nc2ccccc21 (stereo not given),96,0,-,-,0,-,57,0
CN1CCC(=C2c3ccccc3CC(=O)c3sccc32)CC1,27!,0,0,0,0,0,30,0
SMILES,ABHD5 PLIN5 PPI,m5-HT2A agonist,TLR9-MyD88 block,TLR4 MyD88 comp,NOD2 RIPK2 PPI,CRFBP-R2 block,ABHD5-PLIN5 conf,HNF4 counter
O=C1c2ccccc2C(=O)N1CC1CCCO1 (stereo not given),0,0,0,0,0,0,-,-
CC1CCCCN1Cc1c(O)ccc2c(=O)c(-c3nc4ccccc4s3)c(N)oc12 (stereo not given),29,0,0,0,0,0,0,0
CC1CCCC(C)N1/N=C/c1ccc(Cl)cc1 (stereo not given),0,0,0,0,0,0,-,-
CCOC(=O)Cn1nc(C)c([N+](=O)[O-])c1C,0,0,0,0,0,0,-,-
O=C(/C=C/c1c(F)cccc1Cl)c1ccc(F)cc1,31,0,0,0,0,0,95,91
CC(C)c1ccc(NC(=O)Nc2nc(C(N)COCc3ccccc3)cs2)cc1 (stereo not given),0,0,-,-,0,-,-,-
CCCCCNC(=O)C(c1ccc(C#N)cc1)n1c(=O)c(-c2ccco2)nc2ccccc21 (stereo not given),75,0,-,-,0,-,44,0
O=C(NC1CCCC1)C(C1CC1)n1c(C2CCCC2)nc2ccccc21 (stereo not given),0,0,-,-,0,-,-,-
COC(=O)c1ccc2nc(-c3ccco3)c(Cc3ccc(OC)cc3C)n2c1,47,0,-,-,0,-,72,83
N#CCc1c(C#N)c(N)nc(N2CCN(S(=O)(=O)c3ccccc3)CC2)c1C#N,0,0,0,0,0,0,-,-
CCN(CC)C(=O)[C@H]1C[C@H](CC(=O)NCCc2ccccn2)C(=O)N2CCc3c([nH]c4cc(-c5ccco5)ccc34)[C@]12C,24,0,0,-,0,0,0,0
CN(C)c1ccc(-c2ccnc3c2CC(C)(C(=O)NCC2CC2)O3)cc1 (stereo not given),0,0,-,-,0,-,-,-
COc1cc(/C=C(/C(=O)c2cccs2)c2nc3ccccc3[nH]2)ccc1O,35,0,0,0,0,0,76,68
O=C(C[C@H]1C[C@H](C(=O)N2CCOCC2)[C@@]2(CCC3CCCC3)c3[nH]c4cc(-c5ccco5)ccc4c3CCN2C1=O)NCCN1CCOCC1,0,0,0,-,0,0,-,-
O=c1nc(/C=C/c2ccc(-c3ccc(F)cc3)o2)cc(C(F)(F)F)[nH]1,-,-,-,0,-,-,-,-
CCN(CC)S(=O)(=O)c1ccc(C)c(NC(=O)Cc2ccc(S(=O)(=O)N3CCOCC3)s2)c1,23,0,0,-,0,0,0,0
CCCNC(=O)C1(C)CCCN(CCC(=O)c2ccccc2)C1 (stereo not given),0,0,-,-,0,-,-,-
